Test results: paper PMC4336329 (PLoS ONE, 2015)
The campaign covered roughly 310,000 compounds. About 14,000 (4.5%) showed an effect of 50% or more. Effects have a minus sign here. The sample holds strong results, similar compounds and a random draw of the others, so the mix is not that of the screen.

biological target: human ether-à-go-go-related gene (hERG) potassium channel (human, UniProt Q12809); assay: primary screen, population patch clamp on CHO cells stably expressing hERG; higher = less effect of the substance
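Also: peak tail current of the secondary pulse compared with the same well before compound.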

Sequence of human ether-à-go-go-related gene (hERG) potassium channel (Q12809 whole entry, looked up): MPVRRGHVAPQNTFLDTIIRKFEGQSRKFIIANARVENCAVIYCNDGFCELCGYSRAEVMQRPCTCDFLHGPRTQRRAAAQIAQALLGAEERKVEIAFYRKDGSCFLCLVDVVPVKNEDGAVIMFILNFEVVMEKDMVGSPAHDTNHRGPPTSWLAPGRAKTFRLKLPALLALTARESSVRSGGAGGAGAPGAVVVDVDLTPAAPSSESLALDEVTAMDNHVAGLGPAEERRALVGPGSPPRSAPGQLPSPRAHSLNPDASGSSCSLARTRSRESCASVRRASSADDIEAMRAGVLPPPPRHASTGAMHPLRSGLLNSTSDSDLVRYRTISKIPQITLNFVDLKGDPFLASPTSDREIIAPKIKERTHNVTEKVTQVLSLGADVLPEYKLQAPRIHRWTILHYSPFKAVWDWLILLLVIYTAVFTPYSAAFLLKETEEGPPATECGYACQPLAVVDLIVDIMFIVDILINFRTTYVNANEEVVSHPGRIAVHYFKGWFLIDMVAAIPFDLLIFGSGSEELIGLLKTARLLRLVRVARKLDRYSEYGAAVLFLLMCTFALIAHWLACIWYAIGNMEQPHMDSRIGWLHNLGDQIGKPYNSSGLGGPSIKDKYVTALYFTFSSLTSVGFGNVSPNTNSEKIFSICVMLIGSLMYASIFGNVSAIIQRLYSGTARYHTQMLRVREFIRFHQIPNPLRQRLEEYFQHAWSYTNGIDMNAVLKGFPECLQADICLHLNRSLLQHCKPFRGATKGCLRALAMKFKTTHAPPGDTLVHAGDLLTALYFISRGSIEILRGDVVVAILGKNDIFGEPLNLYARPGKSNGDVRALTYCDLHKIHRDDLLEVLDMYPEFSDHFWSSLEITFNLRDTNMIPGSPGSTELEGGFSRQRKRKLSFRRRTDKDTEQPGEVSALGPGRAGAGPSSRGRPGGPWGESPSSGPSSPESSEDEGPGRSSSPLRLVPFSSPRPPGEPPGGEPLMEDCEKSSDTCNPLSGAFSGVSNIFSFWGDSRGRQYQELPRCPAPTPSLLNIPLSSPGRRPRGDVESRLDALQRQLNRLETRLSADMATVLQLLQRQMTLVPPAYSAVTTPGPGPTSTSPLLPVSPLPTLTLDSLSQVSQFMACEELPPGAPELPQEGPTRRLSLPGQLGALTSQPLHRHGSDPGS

| SMILES | hERG current change (%, negative = inhibition) at 10uM |
| --- | --- |
| CCC1CCc2sc(C(=O)NCC(c3ccccc3OC)N3CCCC3)cc2C1 (stereo not drawn) | -63.6% |
| CS(=O)(=O)N1CCC(C(=O)Nc2cccc(F)c2)CC1 | 15.2% |
| COc1ccc2cc(C(=O)N3CCC(Cc4ccccc4)CC3)[nH]c2c1 | 25.5% |
| CC(C)(C)C(=O)Nc1ccc2c(c1)OCCOCCOc1cc(NC(=O)C(C)(C)C)ccc1OCCOCCO2 | -65.5% |
| CC(=O)c1ccc(Nc2nc(C)cc(C)n2)cc1 | 4.62% |
| Cl.O=C(CN1C2=NCCN2c2ccccc21)c1ccco1 | -20.7% |
| COC(=O)c1ccncc1C(=O)Nc1ccc(Oc2ncc(C(F)(F)F)cc2Cl)cc1 | -5.09% |
| O=C(c1ccccc1)c1ccc(OCC(O)CNC2CCCc3ccccc32)cc1 (stereo not drawn) | -31.7% |
| Cc1cc(NC(=O)c2ccc3nc(-c4ccccc4)c(-c4ccccc4)nc3c2)no1 | 6.59% |
| C=CCSc1nc2ccsc2c(=O)n1-c1cccnc1 | -8.97% |
| CCn1c(N2CCN(Cc3ccc([N+](=O)[O-])cc3)CC2)nc2ccccc21.Cl | -74.7% |
| COc1ccc2c(c1OC)C(=O)OC2C1c2c(cc3c(c2OC)OCO3)CCN1C (stereo not drawn) | -1.42% |
| Cc1ccc(C(=O)NC2CCN(CC(=O)Nc3cccc([N+](=O)[O-])c3)CC2)cc1 | -71.4% |
| CCOc1ccc(N(CC)C(=O)Cc2c(C(=O)O)n(C)c3ccccc23)cc1 | 16.8% |
| COC(=O)c1ccc(COc2ccccc2/C=C(\C#N)C(=O)Nc2ccc(C)cc2C)cc1 | -11.1% |
| CCOc1ccc(CN2CCN(Cc3ccsc3)C(CCO)C2)cc1CO (stereo not drawn) | -39.4% |
| COc1ccccc1NC(=O)C(C)N(C)CCOc1ccccc1 (stereo not drawn) | 16.5% |
| CCOC(=O)c1cc2c(=O)n3ccccc3nc2n(C(C)C)c1=NC(=O)c1ccncc1 | -67.5% |
| O=C(NC1CC(=O)N(c2cccc(F)c2)C1)N1CCN(C(=O)c2ccco2)CC1 (stereo not drawn) | -26.1% |
| C=CCN1C(=O)NC(=O)C(CCc2ccncc2)(CCc2ccncc2)C1=O | -41.8% |
| COc1ccc(C2c3c(ncn(Cc4ccco4)c3=N)Oc3ccc4ccccc4c32)cc1 (stereo not drawn) | -7.04% |
| COc1cc2c(C(=O)N3CCN(C4CCCCC4)CC3)cn(CC(C)C)c(=O)c2cc1OC | -63.3% |
| COc1ccc(CCNC2CCc3ccccc3C2)cc1 (stereo not drawn) | -56% |

| SMILES | hERG current change (%, negative = inhibition) at 10uM |
| --- | --- |
| CC(C(=O)NCC1CCCO1)n1cccc1C(=O)c1ccccc1 (stereo not drawn) | 15.1% |
| COC(=O)C1=C(C)N(Cc2ccccc2)C(=S)N[C@H]1c1ccccc1 | -2.64% |
| Cc1ccccc1C(=O)N/N=C/c1ccccn1 | 5.6% |
| COc1ccccc1N1CCN(C(=O)COc2ccc(S(=O)(=O)NC(C)C)cc2)CC1 | -4.64% |
| COc1cccc(-c2nnc(SCC(=O)Nc3ccc(OC)c(OC)c3)n2N)c1 | 14.3% |
| Cc1ccc(C2(CCNCc3ccc(N(C)C)cc3)CCOC(C(C)C)C2)cc1 (stereo not drawn) | -64.1% |
| CC1(OC(=O)C2CCCC2)C(=O)C=C2C=C(c3ccsc3)N(C3CCCCC3)C=C2C1=O (stereo not drawn) | -15.8% |
| O=C(CSCc1c(F)cccc1Cl)Nc1ccccc1C(=O)N1CCOCC1 | 5.4% |
| CC(C)Cc1ccc(C(C)C(=O)Nc2ccc(O)cc2)cc1 (stereo not drawn) | 11.3% |
| Cc1ccc(Nc2nc(COC(=O)C3CC3)cs2)cc1 | -13.1% |
| COc1ccc(C(=O)Nc2ccc(Br)cn2)cc1S(=O)(=O)N1CCOCC1 | -57.9% |
| Cc1ccc(C(C)C)c(OCC(O)CN2CCN(CCO)CC2)c1.Cl (stereo not drawn) | -13.9% |
| COc1ccc(CC(=O)NCc2nnc(SCc3ccc(C)cc3)n2C)cc1 | 5.49% |
| O=C(O)/C=C/C(=O)N1CCN(C(c2ccccc2)c2ccccc2)CC1 | 40.8% |
| O=C(CSc1nc(Nc2ccccc2)nc(N2CCOCC2)n1)NC1CCCCC1 | -3.3% |
| N#Cc1cc2c(=O)n3ccccc3nc2n(Cc2cccnc2)c1=O | -21% |
| Clc1ccccc1OCCCCN1CCNCC1.O=C(O)C(=O)O | 12.7% |
| Cc1ccc(-n2c(C)c([N+](=O)[O-])c3ccc(O)c(CN(C)C)c32)cc1 | -23.6% |
| CCOC(=O)C1(Cc2ccc(Cl)cc2)CCN(C(=O)CCc2cnccn2)CC1 | -50% |
| Cc1cccc(C(=O)N=c2c(C#N)cc3c(=O)n4cccc(C)c4nc3n2Cc2ccco2)c1 | -65% |
| O=[N+]([O-])c1ccc(Cl)c(/C=N/N2CCN(Cc3ccc(Cl)cc3)CC2)c1 | 4.9% |
| CCN(CC)CCN(Cc1cc2cc3c(cc2[nH]c1=O)OCO3)C(=S)NCC(C)C | -55.1% |
| C=CCc1ccccc1OCC(O)CN1C(=O)c2ccccc2C1=O (stereo not drawn) | -27.2% |

| SMILES | hERG current change (%, negative = inhibition) at 10uM |
| --- | --- |
| CCOC(=O)N1CCN(C(=O)c2ccc(Oc3ccc([N+](=O)[O-])cc3)cc2)CC1 | -68.3% |
| Cc1ccc(NC(=O)CSc2nc(=O)n(CCCN(C)C)c3c2CCC3)c(C)c1 | -50.6% |
| Cc1c(CC(=O)O)c(=O)oc2cc(OCc3nn[nH]n3)ccc12 | -0.585% |
| COc1ccc(N2C(=O)CC(NNC(=O)c3cc(C)oc3C)C2=O)cc1 (stereo not drawn) | 23.6% |
| COc1cc(C)nc(N2CCCC(C(=O)Nc3cccc(Cl)c3C)C2)n1 (stereo not drawn) | 0.916% |
| O=C(NC1CCCCC1)C(c1ccco1)N(Cc1cccnc1)C(=O)C1COc2ccccc2O1 (stereo not drawn) | -18.8% |
| C[C@@H]1CN(C2CCN(Cc3nc(C(c4ccccc4)c4ccccc4)no3)CC2)C[C@H](C)O1 | -38.6% |
| CCOc1ccc2c(c1)nc(NCCCO)n2Cc1ccccc1 | -20.3% |
| CC1=NN(c2ccccc2)C(=O)C1/C=C1\C(=O)NC(=O)N(c2cc(C)cc(C)c2)C1=O (stereo not drawn) | 6.47% |
| COc1cc2cc(CN(Cc3cccnc3)C(=O)NCc3ccccc3)c(=O)[nH]c2cc1OC | -12.6% |
| CC(C)(C)OC(=O)CNC(=O)c1nc[nH]c1C(=O)N1CCN(C(=O)OC(C)(C)C)CC1 | -15.8% |
| CCOC(=O)c1c(NC(=O)c2cccnc2)sc(C(C)=O)c1C | -5.09% |
| C/C(=C\C(=O)c1cccnc1)Nc1ccc(O)cc1 | -6.35% |
| O=C1Nc2ccccc2S/C1=C/Nc1cccc(Cl)c1 | -3.01% |
| Cc1cc2cc(CNC(=O)c3cccc([N+](=O)[O-])c3)ccc2[nH]1 | -25.3% |
| CC(C)CC(COCc1ccc(C(F)(F)F)cc1)N1CCN(C(=O)c2ccc(C(F)(F)F)cc2)CCC1=O (stereo not drawn) | -16.7% |
| CC(C)(C)c1ccc(SCCc2ccncc2)cc1 | 3.48% |
| COc1ccc(C(=O)C2CCCN(Cc3cnc(C)s3)C2)cc1OC (stereo not drawn) | -5.12% |
| O=C(O)c1ccc(S(=O)(=O)c2ccccc2)cc1 | 11.5% |
| Br.C=CCN1C2=NCCCN2c2ccccc21 | -13.9% |
| O=C(COc1ccc2ccccc2c1)N1CCN(C(=O)c2ccco2)CC1 | -61.7% |
| COc1ccc(Cn2c(=N)c(C(=O)NCC3CCCO3)cc3c(=O)n4ccccc4nc32)cc1 (stereo not drawn) | -82.2% |
| Cl.c1coc(CNc2nc(N3CCCCC3)nc3ccccc23)c1 | -77.5% |

| SMILES | hERG current change (%, negative = inhibition) at 10uM |
| --- | --- |
| Cc1nn(CC(=O)NCCCN2CC(C)CC(C)C2)c(=O)c2cccn12 (stereo not drawn) | 12.9% |
| CC1CCN(C(C)C(=O)Nc2ccc(S(=O)(=O)N3CCCC3)cc2)CC1 (stereo not drawn) | -6.3% |
| COc1ccc(NC(=S)N(CCO)Cc2cc3c(C)cc(C)cc3[nH]c2=O)cc1 | -48.8% |
| COCCN=C1N[C@@H](c2ccc(Br)cc2)C(C(=O)OC)=C(C)N1Cc1ccccc1 | -55.3% |
| S=C1NC[C@H](Cc2ccccc2)N1CCCCC1CCCCC1 | 4.71% |
| CCOC(=O)N1CCN(C(=O)COc2cccc3c2CCN(Cc2ccccc2C)C3=O)CC1 | -40.7% |
| CN(C)S(=O)(=O)N(CC(=O)NCc1ccccc1)c1ccccc1 | 1.87% |
| CN(C)CCNc1ccc(-c2nn(C)c(=O)c3ccccc23)cc1[N+](=O)[O-] | -1.47% |
| CCOC(=O)CNC(=O)Cn1cnc2sc(C)c(S(=O)(=O)N3CCOCC3)c2c1=O | 16.4% |
| COc1cccc(CC(=O)Nc2cc(S(=O)(=O)N3CCCCC3)ccc2C)c1 | -15.9% |
| COc1ccc(Cl)cc1NC(=O)CN1CCN(S(=O)(=O)N2CCC(C)CC2)CC1 | -32.1% |
| O=C(CN1CC[n+]2c(-c3cccs3)csc21)c1ccc(Br)cc1.[Br-] | -45.9% |
| Cc1nn(CC(=O)NC2(C#N)CCCCC2)c(C)c1[N+](=O)[O-] | 3.09% |
| CN(c1ccccc1)S(=O)(=O)c1ccc(C(=O)Nc2ccncc2)cc1 | -9.83% |
| CCOC(=O)c1cnn(CCOC(=O)c2ccccc2F)c1NC(=O)c1ccccc1F | -15.6% |
| Cc1cc(C)cc(NC(=S)N2CCN(c3ccccn3)CC2)c1 | -1.07% |
| COc1ccccc1CCC(=O)Nc1ncc(C)s1 | 16.3% |
| Cc1cc(OCC(=O)N2C[C@H]3C[C@@H](C2)c2cccc(=O)n2C3)c2c(C)cc(=O)oc2c1 | 10.3% |
| Cc1ccc(O)c(-c2cc(C(=O)Nc3c(C)n(C)n(-c4ccccc4)c3=O)[nH]n2)c1 | 8.4% |
| O=c1c2ccccc2nc(SCc2ccccc2)n1CC1CCCO1 (stereo not drawn) | -6.67% |
| CC(C)[C@H](NC(=O)OCc1ccccc1)C(=O)OCC(=O)N1CCN(c2ccccc2)CC1 | -58.3% |
